Measurements from the supplement of paper PMC3334620.
In all, about 33,000 sequences were measured (“E-score (-0.5 to 0.5)”: median about -0.0059, highest 2% from about 0.26 on). What follows is part of a selection rich in the highest values, with near analogues and random picks from the rest.

Target: T1, Cin5 (UniProt P40917)
T1 sequence: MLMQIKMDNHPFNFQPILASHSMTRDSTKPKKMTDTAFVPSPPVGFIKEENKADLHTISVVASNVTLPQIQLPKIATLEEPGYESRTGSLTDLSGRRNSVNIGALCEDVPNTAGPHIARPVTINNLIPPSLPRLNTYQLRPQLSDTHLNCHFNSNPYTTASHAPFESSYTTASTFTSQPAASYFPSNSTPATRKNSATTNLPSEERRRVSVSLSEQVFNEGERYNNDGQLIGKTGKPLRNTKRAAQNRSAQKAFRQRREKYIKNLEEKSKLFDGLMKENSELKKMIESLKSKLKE
Test: PBM E-score (8-mer binding enrichment) (E-score (-0.5 to 0.5)); higher = stronger / more preferred TF binding
Details: protein concentration: 100 nM; construct: GST-full length
Experimental: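 Universal 'all 10-mer' protein binding microarrays (Agilent AMADID 015681) probed with GST-tagged S. cerevisiae TFs (full-length or DBD) made by in vitro transcription/translation (PURExpress), about 100-200 nM. Bound TF was detected with fluorescent anti-GST. Each ungapped 8-mer (which stands for itself and its reverse complement) is scored by the PBM enrichment score (E-score), a modified Wilcoxon-Mann-Whitney statistic from -0.5 to +0.5, computed with the Universal PBM Analysis Suite. Scale: above 0.35 generally sequence-specific binding.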

Going from GGTAAGTA to AAAATGGT, the “PBM E-score” value rises from -0.00023 to 0.216.

Compared with TCTGCACA, CTTACGAC is higher in “PBM E-score” value: -0.00335 for the first, 0.103 for the second.

First: AGTACGAA
Second: ATTACGAC
The “PBM E-score” value of the first is lower: 0.167 for the first, 0.232 for the second.

Compared with GTTACGAA, AGTACGAG is lower in “PBM E-score” value: 0.16 for the first, 0.0932 for the second.

First: ATTACGGA
Second: ATTACGAA
The “PBM E-score” value of the first is higher: 0.322 for the first, 0.295 for the second.

Compared with ATTACGCA, ATTACGGC is lower in “PBM E-score” value: 0.25 for the first, 0.181 for the second.

Going from ATTACGAG to ATTACGGG, the “PBM E-score” value falls from 0.299 to 0.103.

Compared with CTTACGAA, GAGGTTAA is lower in “PBM E-score” value: 0.26 for the first, -0.0963 for the second.

Compared with AGCAATTC, AGGACCTC is lower in “PBM E-score” value: 0.0771 for the first, -0.0477 for the second.

Going from CCTTGAGC to ATTCCGAG, the “PBM E-score” value rises from -0.155 to 0.182.

Compared with CAAGTCTA, ATACTGAT is higher in “PBM E-score” value: -0.202 for the first, 0.283 for the second.

Going from ATACTGTC to ATACTGAC, the “PBM E-score” value falls from 0.208 to 0.192.

First: TACGCCCA
Second: AAGTACTG
The “PBM E-score” value of the first is higher: 0.0142 for the first, -0.0282 for the second.

First: CAAAAGTC
Second: GGCTTACC
The “PBM E-score” value of the first is lower: -0.0102 for the first, 0.169 for the second.

Going from CACTTACG to TCCTTACA, the “PBM E-score” value falls from 0.112 to -0.021.

Going from GCCTTACA to AGCTTACG, the “PBM E-score” value rises from -0.253 to 0.337.

Compared with TGCTTACA, GGCTTACA is higher in “PBM E-score” value: 0.305 for the first, 0.332 for the second.

First: ACCTTACG
Second: ATCTTACG
The “PBM E-score” value of the first is lower: 0.0253 for the first, 0.164 for the second.

Compared with CGCTTACC, CGCTTACG is higher in “PBM E-score” value: 0.15 for the first, 0.379 for the second.

Going from TGCTTAAA to ACTTCTAT, the “PBM E-score” value falls from 0.102 to 0.0803.

Going from ATATGCGG to CACTGCCA, the “PBM E-score” value falls from 0.148 to -0.0785.

First: CCCCCCCA
Second: CTAGCCTC
The “PBM E-score” value of the first is lower: -0.464 for the first, -0.159 for the second.

First: GTACAGCA
Second: ATGCACTA
The “PBM E-score” value of the first is lower: -0.134 for the first, -0.0624 for the second.

Compared with ATATAGAT, GGAGCTAC is lower in “PBM E-score” value: 0.207 for the first, -0.236 for the second.

Compared with AGCTTATA, AGCTTACT is higher in “PBM E-score” value: 0.191 for the first, 0.201 for the second.

First: AGCTTATG
Second: AGCTTACC
The “PBM E-score” value of the first is higher: 0.296 for the first, 0.226 for the second.

Compared with CGCTTAGA, CACTTACA is higher in “PBM E-score” value: -0.0919 for the first, 0.127 for the second.

Going from AGCTTATC to AGCTTACA, the “PBM E-score” value rises from 0.204 to 0.351.

Compared with CGCTTACA, ACCCGATA is lower in “PBM E-score” value: 0.315 for the first, -0.0171 for the second.

Compared with CCCTGTTC, CCTTCTTC is higher in “PBM E-score” value: -0.265 for the first, -0.107 for the second.

First: AGAAGCTG
Second: ACCAAGAT
The “PBM E-score” value of the first is lower: -0.049 for the first, 0.146 for the second.

First: ATTATATG
Second: GTTATACA
The “PBM E-score” value of the first is higher: 0.249 for the first, 0.181 for the second.

First: ATTTTGTG
Second: GTTATAGA
The “PBM E-score” value of the first is higher: 0.139 for the first, -0.0531 for the second.

Going from GTTATATA to ATTATATC, the “PBM E-score” value falls from 0.271 to 0.197.

Compared with ATTATATA, CTTTTGTA is lower in “PBM E-score” value: 0.333 for the first, 0.205 for the second.

Compared with ATCATATA, ATTTTGTA is higher in “PBM E-score” value: 0.269 for the first, 0.286 for the second.

Going from GTCATATA to ATCATATG, the “PBM E-score” value rises from 0.168 to 0.169.

First: TACATCCA
Second: GCAGCACA
The “PBM E-score” value of the first is higher: 0.0256 for the first, 0.00715 for the second.

First: AGGTGGTA
Second: GGCCAGGA
The “PBM E-score” value of the first is higher: 0.0927 for the first, -0.0739 for the second.

Going from CAGCGTAA to AGGCTATA, the “PBM E-score” value falls from 0.0543 to -0.161.

Compared with ATGTTGTG, GCTATATA is higher in “PBM E-score” value: 0.151 for the first, 0.153 for the second.

Going from GTGTTGTA to ATGTTGTA, the “PBM E-score” value rises from 0.0125 to 0.263.

Going from ATTATCCA to CTTATATA, the “PBM E-score” value rises from 0.122 to 0.348.

Going from ATTATCCG to ACTATATA, the “PBM E-score” value rises from 0.289 to 0.309.

Compared with CTTATATC, CTTATACA is lower in “PBM E-score” value: 0.232 for the first, 0.0656 for the second.

First: ATTATCCC
Second: ACTATATC
The “PBM E-score” value of the first is lower: 0.151 for the first, 0.214 for the second.

First: GCGTTAAC
Second: CCCTAGAC
The “PBM E-score” value of the first is higher: 0.00491 for the first, -0.112 for the second.

Compared with TCCTCGAA, TAAGCGTA is higher in “PBM E-score” value: 0.043 for the first, 0.126 for the second.

Going from GAACTGGA to CTTTGCGC, the “PBM E-score” value falls from 0.158 to 0.123.

First: CGTATGAA
Second: GCTCTATA
The “PBM E-score” value of the first is higher: 0.188 for the first, -0.0373 for the second.

First: GCGATCTA
Second: ATTTGTAA
The “PBM E-score” value of the first is lower: 0.068 for the first, 0.326 for the second.

First: ATTTGTTA
Second: ATTTGTTC
The “PBM E-score” value of the first is lower: 0.179 for the first, 0.307 for the second.

Going from ATTTTATA to GTTTTATA, the “PBM E-score” value falls from 0.272 to 0.148.

Going from ATTATACC to ATTATACG, the “PBM E-score” value rises from 0.187 to 0.257.

Going from ATTATACA to CTTTGTTC, the “PBM E-score” value falls from 0.123 to 0.0999.

Compared with CTTTGTAA, ATTTTATG is higher in “PBM E-score” value: 0.115 for the first, 0.208 for the second.

For ATTTGTAG, the “PBM E-score” value was 0.136.
